Experimental data as given in PubChem BioAssay AID738 (SRMLSC, 2007).
In all, about 98,000 compounds went through this assay and about 4,900 (5%) were called active. Rule as the data show it: active = inhibition above about 30%; inactive = the rest. What follows is part of a selection rich in actives, with near analogues and random picks from the rest.

test: growth inhibition of yeast control strain, primary screen, counter-screen for post-Golgi transport modulator project (AID 738); details: efflux-deficient yeast background strain, growth absorbance A615, 16 h; at 10 µM; stronger effect = higher value

Row | Compound | inhibition
1 | O=C1c2ccccc2C(=O)c2c1cccc2N1CCN(CCO)CC1 | 9.4% (inactive)
2 | O=C(CSc1nnc(-c2cccs2)n1-c1ccccc1)N1CCN(C(=O)c2ccco2)CC1 | 37.9% (active)
3 | COCCCNCC(=O)Nc1sc(C)c(C)c1C(=O)OC | 5.81% (inactive)
4 | CCn1c2ccccc2c2cc(NC(=O)C/C(C)=N/NC(=O)c3ccccc3N)ccc21 | -1.98% (inactive)
5 | Cc1ccc2nc(/C(C#N)=C\c3ccc(OC(=O)c4cccs4)cc3)[nH]c2c1 | -11.1% (inactive)
6 | O=C(CCN1C(=O)c2ccccc2C1=O)Nc1ccncc1 | 13.3% (inactive)
7 | COc1cccc(N2CCN(C(=O)Nc3ccc4c(c3)NC(=O)CO4)CC2)c1 | 4.59% (inactive)
8 | NC(=O)N1CCCC1C(=O)Nc1ccc(Cl)c(Cl)c1 (stereo not given) | -1.15% (inactive)
9 | CCC(C)(C)n1nnnc1C(c1ccccc1OC)N1CCSCC1 (stereo not given) | 17.9% (inactive)
10 | CCOC(=O)C1(S(=O)(=O)c2ccccc2)CCN(Cc2ccccc2)CC1 | 4.95% (inactive)
11 | Nc1c(-c2ccc(F)cc2)cnc2ncnn12 | 1.38% (inactive)
12 | COCCCNC(NC(=O)c1ccc(C)cc1)C(Cl)(Cl)Cl (stereo not given) | -2.93% (inactive)
13 | Nc1c(-c2cccc(Cl)c2)cnn1-c1cccc([N+](=O)[O-])c1 | 4.05% (inactive)
14 | COc1cc(/C=N/O)cc(Br)c1OS(=O)(=O)c1ccc(C)cc1 | 55.4% (active)
15 | COc1ccc(C2CC(c3ccc(C)cc3)Nc3ncnn32)cc1 (stereo not given) | 0.32% (inactive)
16 | O=C(Nc1ccc2c(c1)OCCO2)c1ccncc1 | 31.6% (active)
17 | Cc1[nH]c2ccccc2c1C(=O)COC(=O)C(C)C | 2.83% (inactive)
18 | CCn1c(SCc2ccc(C)cc2)nnc1-c1nn(-c2ccccc2)ccc1=O | 28.2% (inactive)
19 | CC(=O)c1ccc2c(c1)c1ccccc1n2CC(C)C | 23.7% (inactive)
20 | COc1ccc2[nH]c3ccc(OC)cc3c2c1 | 8.06% (inactive)
21 | COc1ccc(Oc2coc3cc(OC(=O)c4cncc(Br)c4)ccc3c2=O)cc1 | -3.94% (inactive)
22 | C=CC[n+]1c(-c2ccc(C)cc2)csc1NNC(=O)Nc1ccccc1 | 40.7% (active)
23 | Cc1nc(Nc2ccc3c(c2)OCCO3)c2nnn(Cc3ccccc3Cl)c2n1 | 57.3% (active)
24 | COc1ccc(C(c2nnnn2C2CCCCC2)N2CCN(c3ccccc3F)CC2)cc1 (stereo not given) | 50.5% (active)
25 | O=C1N(Cc2ccc3c(c2)OCO3)c2ccccc2C1(O)c1c[nH]c2ccccc12 (stereo not given) | 38.7% (active)

Row | Compound | inhibition
26 | Cc1ccc(-c2nn(C(C)(C)C)c3ncnc(N)c23)cc1 | 52.1% (active)
27 | COc1c(C)cccc1C(=O)Nc1cc(Cl)ccc1N1CCOCC1 | 87.2% (active)
28 | CC(Oc1ccc2ccccc2c1)C(=O)NNC(=S)NC(=O)c1ccco1 (stereo not given) | 96.2% (active)
29 | C/C=C/C(=O)OCC(=O)Nc1ccc(F)cc1Cl | 3.31% (inactive)
30 | Cc1cccc(N2CCN(C(c3ccccc3)c3nnnn3CC3CCCO3)CC2)c1C (stereo not given) | 44.4% (active)
31 | CCOc1ccc(OCC)c(NC(=O)CN(C)S(=O)(=O)c2cccc3nsnc23)c1 | 0.74% (inactive)
32 | O=C(COc1ccc(Cl)cc1)N1CCN(c2cccc(C(F)(F)F)c2)CC1 | 27.6% (inactive)
33 | CC(c1ccco1)N(C(=O)Nc1ccccc1)C1CCCCC1 (stereo not given) | 34.8% (active)
34 | CN(C)/C=C/C(=O)c1ccccc1F | 36.4% (active)
35 | O=C(COC(=O)c1ccccc1SCC(=O)NC1CCCCC1)NC1CCCCC1 | 0.43% (inactive)
36 | COc1ccc(-c2n[nH]c(C)c2-c2ccc(OC)c(OC)c2)c(O)c1 | 15% (inactive)
37 | COc1cccc(C(=O)NNC(=O)c2ccccc2Br)c1 | 0% (inactive)
38 | CC1CC2=C(CC1/C=N/NC(N)=S)C(C)(C)CCC2 (stereo not given) | 90.2% (active)
39 | O=C(Nc1ccccc1N1CCN(c2ccccc2)CC1)c1cccc(F)c1 | 15.4% (inactive)
40 | C=CCOc1c2ccc(C(=O)N(CC)c3ccc(OC)cc3)cc2nn1C | 7.7% (inactive)
41 | CCOc1ccc(C(=O)Nc2cc(OC)ccc2OC)cc1 | -3.51% (inactive)
42 | Cc1nn(C)c(Oc2ccccc2)c1[N+](=O)[O-] | 5.76% (inactive)
43 | CCNCc1cc2cc(C)ccc2[nH]c1=O | -2.22% (inactive)
44 | COc1ccc(C2Nc3ccccc3C(=O)N2Cc2ccccc2)cc1Cn1nnc2ccccc21 (stereo not given) | 13.4% (inactive)
45 | O=C1/C(=C/c2cccs2)CCc2ccccc21 | 12.8% (inactive)
46 | O=C(CSc1nc2ncccc2[nH]1)Nc1ccc2c(c1)OCCO2 | 0.61% (inactive)
47 | CCOc1c2ccc(C(=O)NCc3ccc(OC(F)(F)F)cc3)cc2nn1C | -2.75% (inactive)
48 | CN(C)/C=C(\C#N)C(=O)c1cccnc1Oc1cccc(F)c1 | 10.6% (inactive)
49 | Cc1ccc(C(=O)NC2CCN(C(=O)N3CCOCC3)CC2)cc1 | 7.51% (inactive)
50 | O=C(Nc1ccccc1)c1ccccc1NC(=O)C(F)(F)F | 10.5% (inactive)

Row | Compound | inhibition
51 | Cc1nc(SCC(=O)c2ccccc2)c([N+](=O)[O-])[nH]1 | -2.62% (inactive)
52 | COc1ccc2c(c1)CCc1c(C(=O)N3CCc4ccccc4C3)noc1-2 | 44.9% (active)
53 | C=CCn1c(SCC(=O)NCc2ccccc2)nnc1-c1cc(Br)ccc1O | 1.48% (inactive)
54 | O=C(Nc1ccc(-n2ccnc2P(=O)(O)c2ccccc2)cc1)c1ccccc1Br | 13.2% (inactive)
55 | CCOC(=O)CSC1=C(C#N)C(c2ccco2)C(C(=O)OCc2ccccc2)=C(C)N1 (stereo not given) | 24.9% (inactive)
56 | CSc1nc(N)c(C#N)c(-c2ccccc2Cl)c1C#N | 68.3% (active)
57 | COc1ccccc1NC(=S)NC(=O)C(C)C | 12.3% (inactive)
58 | N=c1oc2ccccc2cc1C(=O)N/N=C/c1ccccc1 | -3.5% (inactive)
59 | O=C(CCCCn1c(=O)[nH]c2ccccc2c1=O)NCc1ccc2c(c1)OCO2 | 1% (inactive)
60 | O=C(CNC(=O)c1ccccc1)NCC(=O)OCc1ccc(Cl)cc1 | 2.68% (inactive)
61 | Cc1ccc(NC(=O)CN2CCc3ccccc3C2)cc1 | 8.09% (inactive)
62 | Cc1cc(C)cc(OCc2nnc(SCC(=O)Nc3ccccc3)o2)c1 | -1.36% (inactive)
63 | O=C(Nc1ccccc1)c1nnsc1S(=O)(=O)c1ccc(Cl)cc1 | 97.8% (active)
64 | COc1ccc(/C=C(\NC(=O)c2ccc(OC)c(OC)c2)C(=O)NCCc2c[nH]c3ccccc23)cc1 | 6.34% (inactive)
65 | COCc1cc(C)nc2sc(C(=O)NC3CCCCC3)c(N)c12 | 8.15% (inactive)
66 | Cc1ccccc1OCc1nnc(SCC(=O)N2c3ccccc3Sc3ccc(Cl)cc32)o1 | 5.3% (inactive)
67 | C=CCNC(=O)c1cc2nc(C3CC3)cc(C(F)F)n2n1 | 11% (inactive)
68 | Cn1nc([N+](=O)[O-])nc1Sc1ccc(C(C)(C)C)cc1 | 11.6% (inactive)
69 | Nc1ccc(-c2sc(N)nc2-c2ccccc2)cc1 | 2.78% (inactive)
70 | Cc1cccc(-n2ncc(C#N)c2-n2cccc2)c1 | 20.2% (inactive)
71 | Brc1ccc(/C=N/N2CCN(C3c4ccccc4-c4ccccc43)CC2)s1 | -3.33% (inactive)
72 | COc1cccc(NC(=O)C2c3cc(OC)c(OC)cc3C(=O)N(C)C2c2cccnc2)c1 (stereo not given) | -0.14% (inactive)
73 | N#C/C(=C(/O)Cc1cccc2ccccc12)c1nc2ccccc2s1 | 0.29% (inactive)
74 | Cn1cccc1Cc1nnc(SCC(=O)NCCc2ccccc2)n1-c1ccc(F)cc1 | 2.46% (inactive)
75 | Cc1ccccc1NC(=O)c1ccccc1NS(=O)(=O)c1cccc2cccnc12 | 8.21% (inactive)

Row | Compound | inhibition
76 | O=C(NCc1cccnc1)c1cccnc1Sc1ccc(Cl)cc1 | -2.08% (inactive)
77 | Cc1ccc(Cn2c(C)nc3c(c2=O)c2nc4ccccc4nc2n3Cc2ccco2)cc1 | 20.3% (inactive)
78 | CCOC(=O)c1[nH]c2ccc(OC)cc2c1NC(=O)CCN1CCN(Cc2ccccc2)CC1 | 1.92% (inactive)
79 | Cc1ccc2c(c1)-c1c(ssc1=S)C(C)(C)N2C(=O)CN1C(=O)c2ccccc2C1=O | 60.3% (active)
80 | CN1CCN(c2nc3c(c(=O)[nH]c(=O)n3C)n2Cc2cccc3ccccc23)CC1 | 9.64% (inactive)
81 | COc1ccccc1Nc1ncnc2c1oc1ccccc12 | 31.2% (active)
82 | CN(C(=O)CSc1nc(C2CC2)nc2ccccc12)c1nc(-c2ccccc2)cs1 | 3.27% (inactive)
83 | CCCSc1nc2c(c(=O)[nH]c(=O)n2C)n1CCc1ccccc1 | 16.6% (inactive)
84 | O=C(Nc1ccccc1N1CCCCC1)c1ccc2nccnc2c1 | 16.6% (inactive)
85 | CCCCn1c(=S)[nH]c2cc(S(=O)(=O)N3CCCCC3)ccc21 | 6.51% (inactive)
86 | CON(C)S(=O)(=O)c1ccc2c(c1)NC(=O)C1CCCN21 (stereo not given) | -2.22% (inactive)
87 | COc1ccc(-c2csc(N3CCN(Cc4ccc5c(c4)OCO5)CC3)n2)cc1 | -2.01% (inactive)
88 | O=C(/C=C/c1cccs1)c1cc(Cl)ccc1OC(=O)N1CCOCC1 | 16.3% (inactive)
89 | O=C(Nc1ccccc1C(F)(F)F)c1cc(-c2ccc(O)cc2)on1 | 2.42% (inactive)
90 | O=C(CSCc1ccccc1Cl)NNC(=O)c1ccccc1 | 3.42% (inactive)
91 | O=C1c2ccccc2C(=O)c2c1cccc2N1CCN(Cc2ccccc2)CC1 | 17.7% (inactive)
92 | COC(=O)c1ccccc1OCC(=O)N1CCN(c2ccc(Cl)cc2)CC1 | 13.6% (inactive)
93 | COCCCNC(=O)C1CC(=O)N(CCc2ccccc2)C1 (stereo not given) | 5.92% (inactive)
94 | COCCNC(=O)c1onc(CSc2cccc(C)c2)c1C(=O)O | -8.59% (inactive)
95 | N#Cc1c(C(F)(F)F)cc(-c2ccccc2)nc1SCC(=O)N1CCOCC1 | -3.4% (inactive)
96 | CCN(CC)CCN1C(=O)C(=O)/C(=C(/O)c2cnn(-c3ccccc3)c2C)C1c1cccs1 (stereo not given) | 10.5% (inactive)
97 | O=C(CSc1nnnn1-c1ccc2c(c1)CCC2)Nc1ccc2c(c1)OCCO2 | 39.2% (active)
98 | O=C(Nc1cccn(Cc2c(Cl)cccc2Cl)c1=O)c1ccc(Cl)cc1 | -8.03% (inactive)
99 | CCOC(=O)N1CCN(CC(=O)Nc2cc(C)nn2-c2nc3ccccc3s2)CC1 | 42% (active)
100 | CCOC(=O)CSc1nnc(-c2ccncc2)o1 | 2.24% (inactive)
